MARV entry inh: Marburg virus entry inhibition. Potency, µM (titrated, usually from 37.8 µM), inactives show at the top dose activity change, negative = inhibition, hits mostly inhibitors. Marburg virus pseudotyped entry inhibition, cell reporter. AID 540276. 300,000 compounds, 1.8% hits; calls by dose curve; tested in HEK293 cells; further: potency means the concentration at half of the fitted maximal effect
LASV entry inh: inhibitors of Lassa virus binding or cell entry | Potency, µM (top dose mostly 37.9 µM), for the others: top-dose activity change, negative = inhibition, hits mostly inhibitors | Lassa virus pseudotype entry inhibition, cell reporter | 300,000 compounds, 1.2% hits; calls by dose curve; tested in HEK293 cells; further: potency means the concentration at half of the fitted maximal effect; nearly all actives have a fitted effect of over 50% in size
HCMV inh: inhibitors of human cytomegalovirus | HFF cells, HCMV-luciferase reporter, 72 h; active compounds read low | activity change, negative = inhibition, % at 57.5 µM | 410,000 compounds, 4.5% hits | AID 1259415; in the data active means activity change below about -60%; inconclusive means no clear call, values can overlap the other calls; inactive means above about -39%
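HFF cells seeded 16 h at 37C, treated with compounds, infected with luciferase-reporter HCMV at MOI 1 PFU/cell; luciferase read at 72 h post infection, normalized to buffer-only and Salinomycin controls.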
VACV Venus inh: vaccinia inhibition (Venus reporter). Vaccinia virus Venus reporter expression, fluorescence. 330,000 compounds, 0.46% hits. AID 720580. Potency, µM (highest dose often 36.5 µM), for the others: top-dose activity change, negative = inhibition, actives largely listed as inhibitors; calls by dose curve; tested in A549 cells; further: potency means the concentration at half of the fitted maximal effect; nearly all actives have a fitted effect of over 30% in size
VACV mCherry inh: vaccinia inhibition (mCherry reporter); 310,000 compounds, 0.63% hits; Vaccinia virus mCherry reporter infection, fluorescence; Potency, µM (highest dose often 36.5 µM), for inactives: at the highest dose activity change, negative = inhibition, most hits filed as inhibitors; AID 720579; calls by dose curve; tested in A549 cells; further: potency means the concentration at half of the fitted maximal effect; nearly all actives have a fitted effect of over 35% in size
FMDV antiviral: antivirals against foot and mouth disease virus. FMDV antiviral cell-based qHTS. Potency, µM (series often up to 57.9 µM), inactives show at the top dose activity change, negative = inhibition, hits mostly inhibitors. 410,000 compounds, 1.2% hits. AID 1159524; calls by dose curve; tested in HEK293T cells; further: read-out not given here; potency means the concentration at half of the fitted maximal effect; nearly all actives have a fitted effect of over 45% in size
An asterisk follows results filed as active; i = inactive; ? = inconclusive; · = not tested or not shown; [ ] = dose if it differs, or a comment. Only some compounds are listed: those with a hit (about 6.5% of all), similar ones and a draw of the others. On the % scale 0 is the no-effect control and ±100 the full control effect.

SMILES	MARV entry inh	LASV entry inh	HCMV inh	VACV Venus inh	VACV mCherry inh	FMDV antiviral
O=C(Nc1ccccc1)N1CCc2c([nH]c3ccccc23)C1C(F)(F)F (stereo not given)	?	?	6	?	?	-11%
COc1ccc(Cn2c(=O)n(Cc3ccco3)c(=N)c3c4c(sc32)COC(C)(C)C4)cc1	-20%	?	-24	?	·	-23%
Cc1ccc(CCNC(=O)c2cn(C)c3ccc(S(=O)(=O)N4CCCCC4)cc3c2=O)cc1	?	0%[46.1 µM]	-2	-20%	?	0%
CCc1ccc(C(=O)NN(C(=O)c2ccc(CC)cc2)C(C)(C)C)cc1	?	?	-25	-9%	-22%	-11%
Cc1cc(C)cc(S(=O)(=O)N2CCN(c3nc(-c4cccs4)nc4ccccc34)CC2)c1	·	·	·	-18%	i	·
Cc1cccc(CN2CCc3nc(N4CCN(c5ccccn5)CC4)ncc3C2)c1	·	-30%[46.1 µM]	?	?	?	14µM*
COc1ccc2cc(CNC3CCS(=O)(=O)C3)c(-c3ccc(OC)c(OC)c3)nc2c1 (stereo not given)	·	·	·	5%	-8%	-15%
CCOC(=O)N1CCc2c(sc3c2c(=O)n(Cc2ccccc2)c(=O)n3CC(=O)Nc2ccc(F)cc2)C1	?	9%[46.1 µM]	-35	-13%	-17%	-18%
Nc1nc(CCl)nc(N(c2ccccc2)c2ccccc2)n1	?	?	-98*	-36%	?	32µM*
CC1CCN(c2ccc(C(=O)OCC(=O)NCCN3C(=O)CSC3=O)cc2[N+](=O)[O-])CC1	?	0%	-78*	-5%	i	?
CC(C)(C)c1ccc(NC(=O)COc2ccc(-n3ccnc3)cc2)cc1	?	?	-86*	?	·	11µM*
COC(=O)CN1C(=O)CSc2ccc(S(=O)(=O)Nc3ccc(C)c(Cl)c3)cc21	·	-12%[46.1 µM]	?	-12%	-12%	43%
Cc1ccc(OCCN2CCN(c3ncnc4sc(C)c(C)c34)CC2)cc1	?	?	-99*	·	·	?
COc1ccccc1N1CCN(c2cc(N3CCCC3)nc(C)n2)CC1	4%	-8%	-103*	-26%	?	11%
C=C[C@@H]1c2cc(C)ccc2N(S(=O)(=O)c2ccc(C)cc2)[C@H](c2ccc(C(C)(F)F)cc2)C1(C#N)C#N	·	·	·	-6%	-12%	·
Cc1nc(N2CCN(C(=O)c3ccco3)CC2)c2c3c(sc2n1)CCCC3	?	-56%	-25	-22%	?	·
COc1ccc(NC(=O)CSc2nc3nc(C)c(Cc4ccccc4)c(C)n3n2)cc1OC	·	-5%[46.1 µM]	-66*	-20%	-5%	-23%
CCOc1ccc(CCN2C(=O)C(=O)N([C@@H](CC(C)C)CN3CCC[C@H]3CN3C(=O)C(=O)NC[C@@H]3Cc3ccccc3)C[C@@H]2Cc2ccccc2)cc1	·	·	-29	-29%	?	?
Fc1ccc(-c2cc3nc(-c4ccccc4)cc(N4CCN(CCN5CCOCC5)CC4)n3n2)cc1	?	-13%	-71*	-13%	-26%	-17%
C(=C\c1nccc2ccccc12)/c1ccc(N2CCOCC2)cc1	·	·	·	-17%	-26%	·
O=C(Cn1ncc2c1-c1ccccc1OC2)N1CCN(c2ccccc2F)CC1	3%[46.1 µM]	·	-10	-7%	-2%	?
Cc1cc2nc(-c3ccc(SCC(=O)Nc4ccc5c(c4)OCCO5)nc3)[nH]c2cc1C	?	-16%	-68*	-12%	i	·
COC(=O)c1ccc(Cl)c(NC(=O)Cc2ccccc2[N+](=O)[O-])c1	-20%	-13%	-72*	0%	-12%	-2%
CS(=O)(=O)c1sc(C#N)c2c1C(=O)CC(c1ccccc1)C2 (stereo not given)	·	·	-104*	·	·	11µM*
Cc1ccc(/C=N/NC(=O)C2COc3ccccc3O2)s1 (stereo not given)	?	?	-76*	?	?	63%
SMILES	MARV entry inh	LASV entry inh	HCMV inh	VACV Venus inh	VACV mCherry inh	FMDV antiviral
C=CCSc1nc(N)c(C#N)c(-c2ccc(C)cc2)c1C#N	-10%[46.1 µM]	-18%	?	-29%	·	-2%
CCOc1cc2[nH]c(=O)n(CCCCCC(=O)NC(C)CC)c(=O)c2cc1OCC (stereo not given)	·	24%[46.1 µM]	15	-3%	-5%	-10%
Cc1ccc(C(=O)Nc2ccc(S(=O)(=O)NCc3ccco3)cc2)cc1	-17%	22%	30	·	·	86%
O=C(CC(Nc1ccc(F)cc1)C(=O)O)c1ccccc1 (stereo not given)	-4%	?	-102*	-2%	-15%	29%
COc1cccc(CNC(=O)Cn2cccc2C(=O)c2ccccc2)c1	6%[46.1 µM]	12%[46.1 µM]	-96*	-8%	-17%	14%
COc1ccccc1OCCCCCc1c(C)n[nH]c1C	-19%	0%	-61*	·	·	?
CCc1ccc(-c2nc(CSCC(=O)NC3CC3)c(C)o2)cc1	5µM*	?	-74*	-19%	i	-16%
CN1CCN(c2ncc3c(n2)CCN(Cc2ccccc2Cl)C3)CC1	·	-6%[46.1 µM]	-9	-26%	-14%	-4%
COc1cccc(N2CCN(C(=O)c3ccc(CS(=O)c4cccc(Cl)c4)o3)CC2)c1 (stereo not given)	·	-25%[46.1 µM]	-69*	-19%	5%	-22%
CCS(=O)(=O)c1ncc(N(Cc2ccccc2)Cc2ccco2)c(C(=O)Nc2cccc(Cl)c2C)n1	?	-10%[46.1 µM]	-30	-10%	-11%	3%
COc1ccc(CCC(=O)Nc2cc(Cl)ccc2N2CCN(C)CC2)cc1	?	-27%	-3	?	·	-12%
COc1ccc([C@H]2C[C@H](c3ccccc3)Nc3nc(N)nn32)cc1	1%	·	·	·	·	·
O=C(C[N+]1(CC(O)c2ccccc2)CCCCC1)c1ccccc1 (stereo not given)	·	·	·	-8%	i	·
Oc1[nH]c2ccccc2c1N=Nc1ccccn1	?	?	96	-3%	-12%	28%
Cc1ccc(Cl)cc1N1CCN(C(=O)c2noc(C)c2[N+](=O)[O-])CC1	·	·	-105*	·	·	4%
COc1ccc(-c2nc(C)c(CCNC(=O)c3ccc(F)c(F)c3)s2)cc1	·	4%[46.1 µM]	17	-9%	-7%	24%
c1ccc2c(c1)CCN(c1nc3cc4c(cc3s1)OCCO4)C2	?	4.6µM*	-90*	·	·	7.9µM*
Cc1ccc(C)c(N2CCN(C(=O)c3cccn4c(=O)c5sccc5nc34)CC2)c1	13µM*	?	12	-18%	i	?
O=C(CCC(=O)N1CCOc2ccc(Cl)cc21)NCCCN1CCC(Cc2ccccc2)CC1	·	·	-75*	-20%	11%	-17%
Cc1ccc(C(=O)NCCc2c[nH]c3ccccc23)c(C)c1	?	11µM*	174	-1%	-23%	-18%
Cc1ccsc1CN(C(=O)c1oc2ccc(F)cc2c1C)C1CCS(=O)(=O)C1 (stereo not given)	-12%[46.1 µM]	?	33	-22%	-24%	-20%
Cc1ccc(C)c(N(C(=O)Cn2nnc3ccccc32)C(C(=O)NC(C)(C)C)c2ccsc2)c1 (stereo not given)	2%	-2%	-78*	-3%	-9%	·
Cc1cccc(C(C)C)c1NC(=O)Cn1c(=O)oc2cc(S(=O)(=O)N3CCCC3)ccc21	10%[46.1 µM]	1%[46.1 µM]	-11	-14%	i	-29%

Source: PubChem (National Center for Advancing Translational Sciences (NCATS))
